Laboratory results as given in PubChem BioAssay AID1159580 (chemical genetic matrix, 2015).
Values joined by “and” are separate entries in the source; they are usually repeats but may differ in a detail not shown here. Equal entries are not always repeated. Out of some 5,500 compounds screened, about 2,000 (36%) were called active. About 18% were inconclusive and are not listed. No stated cut-off is given here; in the data, active means normalized growth mostly below about 0.91 (no sharp cut-off); inconclusive means no clear call, values can overlap the other calls; inactive means mostly above about 0.92. Some of the results follow.

Test: chemical genetic growth profiling, strain panel (AID 1159580);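 further: tested at 20 µM; growth read once vehicle control cultures reached saturation at 30 °C; 1 = growth at the plate median or of vehicle wells; lower values mean less growth of the strain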
Settings: S. cerevisiae deletion strains, growth OD

Measured: normalized growth

O=C(O)CCC(=O)OC[C@@H](NC(=O)C(Cl)Cl)[C@H](O)c1ccc([N+](=O)[O-])cc1
inactive: locus YAL021C, strain ccr4, active compounds read low 0.99 | locus YAL026C, strain drs2, active compounds read low 0.993 | locus YAL030W, strain snc1, active compounds read low 0.981 | locus YBL061C, strain skt5, active compounds read low 0.971 | locus YBR009C, strain hhf1, active compounds read low 0.956 | locus YBR021W, strain FUR4, active compounds read low 1.02 | locus YBR023C, strain chs3, active compounds read low 0.976 | locus YBR171W, strain sec66, active compounds read low 0.962 | locus YBR229C, strain ROT2, active compounds read low 0.951 | locus YBR231C, strain swc5, active compounds read low 1 | locus YBR279W, strain paf1, active compounds read low 0.989 | locus YCL011C, strain gbp2, active compounds read low 0.942 | locus YCL016C, strain dcc1, active compounds read low 0.953 | locus YCL029C, strain bik1, active compounds read low 0.986 | locus YCL061C, strain MRC1, active compounds read low 0.981 | locus YCL069W, strain vba3, active compounds read low 0.982 | locus YCR088W, strain abp1, active compounds read low 0.986 | locus YDL005C, strain med2, active compounds read low 0.984 | locus YDL035C, strain GPR1, active compounds read low 0.974 | locus YDL040C, strain nat1, active compounds read low 0.996 | locus YDL074C, strain BRE1, active compounds read low 0.98 | locus YDL101C, strain DUN1, active compounds read low 0.995 | locus YDL134C, strain PPH21, active compounds read low 0.964 | locus YDL185W, strain tfp1, active compounds read low 0.96 | locus YDL192W, strain arf1, active compounds read low 0.979 | locus YDR001C, strain nth1, active compounds read low 0.975 | locus YDR069C, strain doa4, active compounds read low 1.01 | locus YDR101C, strain arx1, active compounds read low 0.963 | locus YDR137W, strain rgp1, active compounds read low 0.963 | locus YDR150W, strain NUM1, active compounds read low 0.982 | locus YDR159W, strain sac3, active compounds read low 0.997 | locus YDR162C, strain NBP2, active compounds read low 0.93 | locus YDR195W, strain ref2 1 | locus YDR297W, strain sur2, active compounds read low 0.964 | locus YDR318W, strain mcm21, active compounds read low 0.99 | locus YDR334W, strain swr1, active compounds read low 0.945 | locus YDR335W, strain msn5, active compounds read low 0.973 | locus YDR388W, active compounds read low 0.983 | locus YDR392W, strain spt3, active compounds read low 0.914 | locus YDR502C, strain sam2, active compounds read low 0.991 | locus YEL003W, strain gim4, active compounds read low 0.982 | locus YEL037C, strain rad23, active compounds read low 0.991 | locus YEL061C, strain CIN8 (second series), active compounds read low 0.987 | locus YEL061C, strain CIN8, active compounds read low 0.988 | locus YER015W, strain faa2, active compounds read low 0.989 | locus YER016W, strain bim1, active compounds read low 0.988 | locus YER110C, active compounds read low 0.964 | locus YER111C, strain swi4, active compounds read low 0.982 | locus YER155C, strain BEM2 (second series), active compounds read low 1.04 | locus YER155C, strain BEM2, active compounds read low 0.989 | locus YER167W, strain BCK2, active compounds read low 0.997 | locus YFR010W, strain ubp6, active compounds read low 0.979 | locus YGL078C, strain dbp3, active compounds read low 0.995 | locus YGL167C, strain pmr1, active compounds read low 0.974 | locus YGL173C, strain kem1, active compounds read low 0.967 | locus YGL227W, strain vid30, active compounds read low 0.977 | locus YGL240W, strain doc1, active compounds read low 1 | locus YGL248W, strain PDE1, active compounds read low 1.01 | locus YGL253W, strain hxk2, active compounds read low 0.968 | locus YGR135W, strain pre9, active compounds read low 1.03 | locus YGR229C, strain SMI1, active compounds read low 0.969 | locus YGR252W, strain gcn5, active compounds read low 1.07 | locus YHR013C, strain ard1, active compounds read low 0.955 | locus YHR027C, strain rpn1, active compounds read low 0.956 | locus YHR030C, strain SLT2, active compounds read low 0.974 | locus YHR079C, strain IRE1 (second series), active compounds read low 0.989 | locus YHR079C, strain IRE1, active compounds read low 0.961 | locus YHR094C, strain hxt1, active compounds read low 0.979 | locus YHR129C, strain ARP1, active compounds read low 0.982 | locus YHR142W, strain chs7, active compounds read low 0.926 | locus YHR200W, strain rpn10, active compounds read low 0.981 | locus YIL066C, strain RNR3, active compounds read low 0.947 | locus YIL073C, strain SPO22, active compounds read low 0.988 | locus YIL125W, strain kgd1, active compounds read low 0.983 | locus YIR030C, strain dcg1, active compounds read low 0.98 | locus YJL092W, strain hpr5, active compounds read low 0.981 | locus YJL095W, strain BCK1 (second series), active compounds read low 0.972 | locus YJL095W, strain BCK1, active compounds read low 1.04 and 0.971 | locus YJL115W, strain asf1, active compounds read low 0.969 | locus YJL129C, strain trk1, active compounds read low 0.968 | locus YJL134W, strain LCB3, active compounds read low 0.982 | locus YJL154C, strain vps35, active compounds read low 0.975 | locus YJL164C, strain tpk1, active compounds read low 0.968 | locus YJL166W, strain qcr8, active compounds read low 0.964 | locus YJL168C, strain set2, active compounds read low 0.983 | locus YJL187C, strain SWE1 (second series), active compounds read low 1 | locus YJL187C, strain SWE1, active compounds read low 0.975
